Measurements reported in the supplement of paper PMC10849652.
Of roughly 8,800 targets only a part is listed; those with a hit were picked by preference. About 0.5% of all pairs of compound and target were hits. A number with no mark means an inactive call.

Key:
Test in all cases: log2 fold change, soluble protein after heating vs DMSO (PISA); higher = thermal stabilisation; K562 lysate, 10 uM; active = over 0.2 and 3.5 SD of the protein, either way, in both replicates (recomputed)
ibrutinib = compound: C=CC(=O)N1CCC[C@@H](n2nc(-c3ccc(Oc4ccccc4)cc3)c3c(N)ncnc32)C1 [ibrutinib]
How it was run: (§1)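 A 30 min treatment with 10 μM compound was applied to crude K562 extract at 1 mg/mL protein in PBS pH 7.4 with 1 mM MgCl2. Heating for 3 min spanned 48°C-58°C, after which aliquots were pooled, adjusted to 0.5% NP-40 at 4°C and spun at 21,000xg for 90 min. TMTpro 16plex LC-MS/MS of the supernatant, with channel sums equalised, gave values recorded as log-two fold change in thermal stability against solvent controls, from duplicates.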

[1] = compound: CC(=O)c1cnc2ccc(-c3cc(Cl)c(O)c(Cl)c3)nc2c1N[C@H]1CC[C@H](CN(C)C)CC1
How it was run: as §1

ralimetinib = compound: CC(C)(C)Cn1c(N)nc2ccc(-c3[nH]c(C(C)(C)C)nc3-c3ccc(F)cc3)nc21 [ralimetinib]
How it was run: as §1

[2] = compound: CC(C)(O)CC(=O)NCCn1ccc2ncnc(Nc3ccc(Oc4cccc(C(F)(F)F)c4)c(Cl)c3)c21
How it was run: as §1

[3] = compound: CC(C)C1=C2N=C(C=C(N2N=C1)NCC3=CC=CC=C3)NCCCCCCN
How it was run: as §1

[4] = compound: CC1=C(C(CC(=O)N1)C2=CC=C(C=C2)C(F)(F)F)C(=O)NC3=C(C=C4C(=C3)C=NN4)F
How it was run: as §1

[5] = compound: CC1=C(C2=C(C=C1)C(=O)C3=CC=CC=C3N2CCCN)C
How it was run: as §1

[6] = compound: CC1=C(C=C(C=C1)NC(=O)C2=CC(=CC=C2)C(C)(C)C#N)NC3=CC4=C(C=C3)N=CN(C4=O)C
How it was run: as §1

[7] = compound: CC1=C(C=C(C=C1)NC(=O)C2=CC(=CC=C2)N(C)C)NC(=O)C3=CC=C(C=C3)O
How it was run: as §1

[8] = compound: CC1=CC=C(C=C1)SC2=C3C=C(SC3=CN=C2)C(=O)N
How it was run: as §1

vemurafenib = compound: CCCS(=O)(=O)Nc1ccc(F)c(C(=O)c2c[nH]c3ncc(-c4ccc(Cl)cc4)cc23)c1F [vemurafenib]
How it was run: as §1

[9] = compound: CCCS(=O)(=O)Nc1ccc(F)c(C(=O)c2c[nH]c3ncc(Cl)cc23)c1F
How it was run: as §1

barasertib = compound: CCN(CCCOc1ccc2c(Nc3cc(CC(=O)Nc4cccc(F)c4)[nH]n3)ncnc2c1)CCOP(=O)(O)O [barasertib]
How it was run: as §1

[10] = compound: CC[C@@H]1C(=O)N(C)c2cnc(Nc3ccc(C(=O)NC4CCN(C)CC4)cc3OC)nc2N1C1CCCC1
How it was run: as §1

volasertib = compound: CC[C@@H]1C(=O)N(C)c2cnc(Nc3ccc(C(=O)N[C@H]4CC[C@H](N5CCN(CC6CC6)CC5)CC4)cc3OC)nc2N1C(C)C [volasertib]
How it was run: as §1

[11] = compound: CCn1c(C(=O)N(C2CC2)C2CC2)cc2c3c(ncn3C)c(Nc3cc(C)n(C)n3)nc21
How it was run: as §1

[12] = compound: CCn1cc(-c2ccnc3[nH]c(-c4cccc(CN(C)C)c4)cc23)c(-c2ccc(NC(=O)N(C)C)cc2)n1
How it was run: as §1

[13] = compound: CN1CCC(CNc2ccc3ncc(-c4cccc(OC(F)(F)F)c4)n3n2)CC1
How it was run: as §1

saracatinib = compound: CN1CCN(CCOc2cc(OC3CCOCC3)c3c(Nc4c(Cl)ccc5c4OCO5)ncnc3c2)CC1 [saracatinib]
How it was run: as §1

sotrastaurin = compound: CN1CCN(c2nc(C3=C(c4c[nH]c5ccccc45)C(=O)NC3=O)c3ccccc3n2)CC1 [sotrastaurin]
How it was run: as §1

Chain of UniProt Q9GZR2 (Q9GZR2 whole entry, looked up): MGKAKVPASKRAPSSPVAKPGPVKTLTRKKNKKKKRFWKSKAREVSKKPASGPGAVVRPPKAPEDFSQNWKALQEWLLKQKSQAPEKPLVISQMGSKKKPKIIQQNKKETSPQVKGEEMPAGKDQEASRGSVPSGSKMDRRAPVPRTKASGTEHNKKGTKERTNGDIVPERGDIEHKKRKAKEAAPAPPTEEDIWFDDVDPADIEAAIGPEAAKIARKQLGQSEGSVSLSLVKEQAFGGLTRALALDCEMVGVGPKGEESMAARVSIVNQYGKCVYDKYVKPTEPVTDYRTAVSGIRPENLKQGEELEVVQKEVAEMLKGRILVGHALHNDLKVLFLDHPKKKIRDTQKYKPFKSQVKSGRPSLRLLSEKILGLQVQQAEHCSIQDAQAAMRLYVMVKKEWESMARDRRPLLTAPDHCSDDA
Chain of UniProt P52756 (P52756 whole entry, looked up): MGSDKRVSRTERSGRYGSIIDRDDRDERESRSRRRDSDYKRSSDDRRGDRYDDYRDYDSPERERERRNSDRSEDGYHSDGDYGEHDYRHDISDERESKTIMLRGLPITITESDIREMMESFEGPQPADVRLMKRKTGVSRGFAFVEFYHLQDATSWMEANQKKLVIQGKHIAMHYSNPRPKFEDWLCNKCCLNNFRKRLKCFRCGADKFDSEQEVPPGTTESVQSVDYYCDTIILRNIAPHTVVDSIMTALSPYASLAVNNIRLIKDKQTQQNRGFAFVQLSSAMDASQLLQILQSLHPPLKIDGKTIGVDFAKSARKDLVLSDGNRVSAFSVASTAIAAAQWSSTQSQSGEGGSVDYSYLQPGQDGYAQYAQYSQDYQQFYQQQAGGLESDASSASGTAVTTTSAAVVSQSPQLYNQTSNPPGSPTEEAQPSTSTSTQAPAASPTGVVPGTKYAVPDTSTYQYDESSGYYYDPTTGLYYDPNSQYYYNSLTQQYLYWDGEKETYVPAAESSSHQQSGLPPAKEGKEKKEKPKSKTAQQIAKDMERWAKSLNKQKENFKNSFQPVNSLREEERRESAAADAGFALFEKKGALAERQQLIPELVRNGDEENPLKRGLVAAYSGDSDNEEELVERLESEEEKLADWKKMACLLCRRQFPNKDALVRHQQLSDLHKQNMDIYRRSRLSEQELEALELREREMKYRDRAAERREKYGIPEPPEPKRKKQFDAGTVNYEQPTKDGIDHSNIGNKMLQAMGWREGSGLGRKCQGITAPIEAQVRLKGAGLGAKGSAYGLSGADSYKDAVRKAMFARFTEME
Chain of UniProt P23443 (P23443 whole entry, looked up): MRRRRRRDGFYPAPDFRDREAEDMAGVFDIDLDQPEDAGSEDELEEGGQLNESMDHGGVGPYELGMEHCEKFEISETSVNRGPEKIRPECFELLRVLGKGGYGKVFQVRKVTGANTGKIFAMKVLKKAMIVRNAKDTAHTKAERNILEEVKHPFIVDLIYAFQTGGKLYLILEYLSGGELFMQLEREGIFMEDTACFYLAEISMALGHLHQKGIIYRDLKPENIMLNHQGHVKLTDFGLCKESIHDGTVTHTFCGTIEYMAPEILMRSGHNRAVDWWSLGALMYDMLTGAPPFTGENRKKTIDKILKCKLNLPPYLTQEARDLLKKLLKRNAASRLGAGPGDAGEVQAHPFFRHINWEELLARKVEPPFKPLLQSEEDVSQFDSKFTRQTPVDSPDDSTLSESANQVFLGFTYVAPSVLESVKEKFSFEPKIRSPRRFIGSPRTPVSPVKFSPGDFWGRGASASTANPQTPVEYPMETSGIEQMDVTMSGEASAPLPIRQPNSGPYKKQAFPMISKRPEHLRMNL
Chain of UniProt O94855 (O94855 whole entry, looked up): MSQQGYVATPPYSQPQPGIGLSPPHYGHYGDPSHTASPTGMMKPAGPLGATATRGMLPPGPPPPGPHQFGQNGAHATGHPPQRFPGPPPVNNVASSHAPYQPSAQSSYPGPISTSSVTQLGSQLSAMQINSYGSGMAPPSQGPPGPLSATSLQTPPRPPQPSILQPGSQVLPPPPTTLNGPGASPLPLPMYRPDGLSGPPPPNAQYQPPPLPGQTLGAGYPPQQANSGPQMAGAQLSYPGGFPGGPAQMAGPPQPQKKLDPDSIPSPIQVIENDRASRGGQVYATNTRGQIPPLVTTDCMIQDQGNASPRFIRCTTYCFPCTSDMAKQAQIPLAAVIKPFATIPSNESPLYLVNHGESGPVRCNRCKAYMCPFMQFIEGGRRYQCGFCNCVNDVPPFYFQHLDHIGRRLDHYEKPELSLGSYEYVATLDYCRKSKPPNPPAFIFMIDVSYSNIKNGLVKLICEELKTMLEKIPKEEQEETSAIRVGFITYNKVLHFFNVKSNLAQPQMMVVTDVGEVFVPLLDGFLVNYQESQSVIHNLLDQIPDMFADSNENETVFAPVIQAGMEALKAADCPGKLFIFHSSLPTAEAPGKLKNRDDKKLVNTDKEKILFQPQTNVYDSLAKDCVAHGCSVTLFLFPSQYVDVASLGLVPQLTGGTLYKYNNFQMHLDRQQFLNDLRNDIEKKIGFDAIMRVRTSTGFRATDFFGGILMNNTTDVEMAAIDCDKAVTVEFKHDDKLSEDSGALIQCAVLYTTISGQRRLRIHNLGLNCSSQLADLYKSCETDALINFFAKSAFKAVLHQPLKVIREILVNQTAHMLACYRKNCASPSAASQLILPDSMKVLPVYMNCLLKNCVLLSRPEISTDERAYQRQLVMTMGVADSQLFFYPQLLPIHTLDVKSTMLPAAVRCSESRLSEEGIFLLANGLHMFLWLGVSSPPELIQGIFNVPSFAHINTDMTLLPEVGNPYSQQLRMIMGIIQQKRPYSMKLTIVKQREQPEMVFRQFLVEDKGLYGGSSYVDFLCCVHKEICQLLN
Chain of UniProt Q8WZA2 (Q8WZA2 whole entry, looked up): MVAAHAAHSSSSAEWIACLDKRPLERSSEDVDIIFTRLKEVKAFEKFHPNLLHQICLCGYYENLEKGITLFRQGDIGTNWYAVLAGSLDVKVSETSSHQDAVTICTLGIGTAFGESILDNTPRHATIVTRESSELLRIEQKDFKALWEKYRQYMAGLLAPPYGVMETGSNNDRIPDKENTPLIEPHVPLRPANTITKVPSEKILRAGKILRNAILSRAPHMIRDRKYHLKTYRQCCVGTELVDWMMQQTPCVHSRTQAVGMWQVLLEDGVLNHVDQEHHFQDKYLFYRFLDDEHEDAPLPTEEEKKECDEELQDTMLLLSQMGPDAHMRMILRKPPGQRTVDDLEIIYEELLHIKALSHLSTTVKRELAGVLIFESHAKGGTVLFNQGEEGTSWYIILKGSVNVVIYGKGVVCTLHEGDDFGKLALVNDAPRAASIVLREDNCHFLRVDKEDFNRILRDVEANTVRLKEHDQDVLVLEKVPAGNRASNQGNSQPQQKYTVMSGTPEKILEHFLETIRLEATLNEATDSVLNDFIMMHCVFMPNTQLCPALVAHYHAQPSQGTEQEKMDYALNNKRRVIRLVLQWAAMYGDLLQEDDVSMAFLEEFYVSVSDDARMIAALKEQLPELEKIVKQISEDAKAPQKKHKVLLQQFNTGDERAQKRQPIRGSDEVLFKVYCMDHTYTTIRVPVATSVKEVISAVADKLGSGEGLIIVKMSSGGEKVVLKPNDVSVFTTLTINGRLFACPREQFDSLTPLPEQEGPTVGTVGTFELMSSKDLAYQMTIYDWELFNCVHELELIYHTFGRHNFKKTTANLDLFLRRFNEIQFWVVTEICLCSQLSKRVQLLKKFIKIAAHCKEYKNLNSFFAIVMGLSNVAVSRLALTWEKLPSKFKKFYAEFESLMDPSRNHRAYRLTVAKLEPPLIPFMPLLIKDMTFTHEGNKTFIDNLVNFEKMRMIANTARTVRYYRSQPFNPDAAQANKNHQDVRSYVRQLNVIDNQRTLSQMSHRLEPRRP
Chain of UniProt Q6NUM9 (Q6NUM9 whole entry, looked up): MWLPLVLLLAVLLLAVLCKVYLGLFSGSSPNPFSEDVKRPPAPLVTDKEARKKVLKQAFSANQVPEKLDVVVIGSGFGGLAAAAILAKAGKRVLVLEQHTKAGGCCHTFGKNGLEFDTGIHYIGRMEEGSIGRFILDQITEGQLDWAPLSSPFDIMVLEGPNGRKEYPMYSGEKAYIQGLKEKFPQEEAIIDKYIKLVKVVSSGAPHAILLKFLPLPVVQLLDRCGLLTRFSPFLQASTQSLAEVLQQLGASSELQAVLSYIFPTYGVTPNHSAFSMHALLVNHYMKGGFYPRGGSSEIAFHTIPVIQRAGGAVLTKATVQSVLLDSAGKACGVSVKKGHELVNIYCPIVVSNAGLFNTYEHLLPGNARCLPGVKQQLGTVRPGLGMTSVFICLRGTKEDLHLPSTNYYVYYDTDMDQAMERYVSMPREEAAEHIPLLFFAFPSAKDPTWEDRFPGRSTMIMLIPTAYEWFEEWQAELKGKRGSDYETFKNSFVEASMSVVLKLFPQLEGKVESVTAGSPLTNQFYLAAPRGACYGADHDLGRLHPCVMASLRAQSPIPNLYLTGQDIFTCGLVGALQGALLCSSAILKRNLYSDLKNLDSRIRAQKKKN
Chain of UniProt P28702 (P28702 whole entry, looked up): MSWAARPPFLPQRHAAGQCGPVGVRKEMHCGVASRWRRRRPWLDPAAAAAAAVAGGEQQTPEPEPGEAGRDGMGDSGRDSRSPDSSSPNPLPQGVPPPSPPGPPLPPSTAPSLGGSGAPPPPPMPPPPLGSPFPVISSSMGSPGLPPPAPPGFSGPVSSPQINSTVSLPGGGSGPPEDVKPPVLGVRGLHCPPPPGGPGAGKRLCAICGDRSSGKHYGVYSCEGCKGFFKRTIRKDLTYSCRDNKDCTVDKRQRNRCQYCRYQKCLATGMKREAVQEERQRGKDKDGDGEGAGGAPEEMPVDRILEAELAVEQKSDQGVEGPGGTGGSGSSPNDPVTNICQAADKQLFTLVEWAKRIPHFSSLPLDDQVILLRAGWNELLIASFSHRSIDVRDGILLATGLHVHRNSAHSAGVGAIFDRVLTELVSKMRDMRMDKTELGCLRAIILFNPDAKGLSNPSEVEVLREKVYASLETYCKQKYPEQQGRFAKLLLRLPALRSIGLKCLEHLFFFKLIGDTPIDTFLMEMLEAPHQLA

Target	log2 fold change (ibrutinib)	log2 fold change [1]	log2 fold change (ralimetinib)	log2 fold change [2]	log2 fold change [3]	log2 fold change [4]	log2 fold change [5]	log2 fold change [6]	log2 fold change [7]	log2 fold change [8]	log2 fold change (vemurafenib)	log2 fold change [9]	log2 fold change (barasertib)	log2 fold change [10]	log2 fold change (volasertib)	log2 fold change [11]	log2 fold change [12]	log2 fold change [13]	log2 fold change (saracatinib)	log2 fold change (sotrastaurin)
QTRT2 isoform 4 (UniProt Q9H974)	0.01	0.002	0.014	-0.028	-0.014	-0.035	0.006	-0.025	-0.003	-0.013	0.003	0.012	0.004	-0.022	0.036	-0.035	-0.318 (active)	0.227 (active)	0.016	0.013
RALGAPA1 isoform 6 (UniProt Q6GYQ0)	0.047	-0.06	0.01	0.002	-0.01	-0.039	0.02	-0.007	0.038	-0.081	-0.008	0.017	0.196	0.02	-0.03	-0.007	-0.377 (active)	0.074	0.049	0.03
RPS6KB1 (UniProt P23443)	0.024	0.355 (active)	0.026	0.007	-0.027	0	0.01	-0.029	-0.01	-0.001	-0.052	-0.001	0.068	-0.109	-0.041	0.078	-0.155	0.185	-0.022	0.074
RBM5 (UniProt P52756)	-0.017	0.03	0.004	0.042	-0.141	-0.004	0.065	0.035	-0.007	-0.06	-0.021	-0.018	0.087	0.013	-0.277	0.064	0.048	-0.012	-0.039	-0.03
RARS (UniProt P54136)	-0.001	-0.003	0.062	0.048	0.033	-0.019	0.015	-0.003	0.06	0.033	-0.004	-0.003	0.046	-0.093	-0.078	0.067	0.013	-0.039	0.027	0.045
RAC2 (UniProt P15153)	0.094	-0.04	0.07	-0.027	0.047	-0.005	0.017	-0.022	0.045	-0.014	0.028	0.034	0.054	0.049	-0.071	-0.001	-0.011	0.008	0.045	-0.058
RYR1 (UniProt P21817)	0.091	0.008	-0.028	-0.012	-0.088		-0.014	0.195	-0.032	0.013		-0.038	0.041	0.07	-0.049	-0.053	0.045	0.03	0.057	0.091
RAP1B (UniProt F5GZG1)	0.01	-0.021			0.061	0.036	0.019	-0.124		0.117	0.025	-0.069	0.043	-0.013	-0.015		0.471	0.041	0.094	-0.038
RNF17 (UniProt Q9BXT8)	-0.098	0.035	-0.044	-0.254	-0.023		0.077	-0.196	-0.044	-0.068		0.022	0.133	0.099	0.066	-0.035	0.113	-0.421	0.257	0.046
SAR1A (UniProt Q9NR31)	-0.082	-0.105	0.027	-0.028	0.026	0.163	-0.042	0.021	-0.045	0.112	0.109	0	0.07	0.03	-0.05	0.021	-0.009	-0.108	0.025	0.084
SCAF1 (UniProt Q9H7N4)	0.219	-0.054	-0.025	0.171	0.042	0.065	-0.06	0.056	0.056	0.002	0.027	0.093	0.079	0.089	-0.114	0.05	-0.041	0.008	0.009	-0.029
RNF181 (UniProt Q9P0P0)	0.043	-0.024	-0.001	-0.006	-0.005	-0.056	0.008	0.03	0	0.013	-0.06	0.025	0.179	-0.036	0.004	0.018	-0.013	-0.035	-0.03	-0.02
RELN (UniProt P78509)	0.011	-0.237 (active)	0.011	-0.038	-0.039	-0.01	0	-0.002	0.041	0.09	0.043	-0.098	0.004	0.024	-0.019	0.021	-0.024	0.152	0.035	0.02
RETSAT (UniProt Q6NUM9)	-0.091	0.073	-0.057	-0.134	0.07		-0.113	0.226	-0.015	-0.24	0.115	0.039	0.076	0	-0.087	-0.297	-0.318	0.116	0.108	-0.119
RBBP7 (UniProt Q16576)	0.062	0.018	0.018	0	-0.042	-0.003	0.014	-0.114	0.002	-0.03	0.044	-0.021	-0.072	-0.017	-0.004	-0.002			0.021	0.043
RCOR1 (UniProt Q9UKL0)	0.016	-0.001	0.023	-0.028	0.264	0	0.013	-0.049	0.02	0.021	0.028	-0.03	0.108	-0.008	0.003	-0.001	-0.071	0.017	0.001	0.004
RXRB isoform 3 (UniProt P28702)	0.047	-0.037			0.106	0.026	-0.005	0.011		-0.109	0.028	0.136	0.106	0.008	-0.125		-0.008	-0.089	-0.048	-0.051
SEC24D isoform 2 (UniProt O94855)	0.005	-0.024	0.01	-0.018	0	-0.009	-0.011	0.019	-0.035	0.023	-0.039	0.027	-0.002	-0.032	-0.032	-0.011	-0.001	-0.009	0.005	-0.025
RAB27A (UniProt P51159)	-0.011	-0.035	0.074	0.033	-0.054	-0.044	0.047	-0.057	0.006	-0.026	-0.037	-0.024	0.012	-0.056	-0.082	0.034	0.679 (active)	-0.048	0.021	0.001
SCCPDH (UniProt Q8NBX0)	0.155	-0.042	0.083	0.112	0.122	-0.017	-0.068	0.055	-0.098	0.187	-0.013	-0.054	0.118	0.128	0.055	-0.107	-0.12	0.233	-0.092	0.094
RALA (UniProt P11233)	0.009	-0.01	0.006	-0.05	0.034	-0.002	-0.001	0.057	-0.048	-0.023	0.033	0.004	-0.001	0.029	0.014	-0.023	-0.289 (active)	0.169	-0.021	-0.027
RPS6KA3 (UniProt P51812)	-0.04	0.56 (active)	-0.004	-0.032	-0.11	-0.043	-0.02	-0.061	0.006	-0.039	0.031	0.005	-0.003		-0.026	0.133	-0.014	0.093	0.078	0.037
REXO4 (UniProt Q9GZR2)	0.014	0.027	0.021	0.074	-0.024	0.023	-0.053	-0.043	0.056	0.008	-0.018	0.007	0.088	0.013	-0.034	0	0.452 (active)	-0.184	-0.002	0.013
RAPGEF4 (UniProt Q8WZA2)	-0.026	-0.129	-0.001	-0.328	0.044		0.046	0.442	-0.004	-0.166	0.157	0.077	0.022	0.174	0.049	-0.259	-0.887 (active)	0.391	0.037	0.001
